# From publication PMC5540273 (PLoS ONE, 2017)
# System: TRPM6
# Conditions: concentration: 1 μM,replicates: in singlicate; n = 1
# 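Further: KINOMEscan kinase panel screen.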
row,SMILES,%Inh [%]
1,N#Cc1cccc(C(=O)NC2CCN(c3ccnc(Nc4ccc(F)cc4)n3)C2)c1 (stereo not shown) [GSK1379708],0
2,COc1cccc(CNC(=O)NC2CCN(c3ccnc(Nc4cc(OC)c(OC)c(OC)c4)n3)C2)c1 (stereo not shown) [GSK1379765],0
3,Cc1ccc2c(-c3ccnc(Nc4ccc(C(F)(F)F)cc4)n3)cnn2n1 [GW819776],43
4,O=C(Nc1ccc(Oc2ccc3nc(NC(=O)C4CC4)cn3n2)c(F)c1)c1cccn(-c2ccccc2)c1=O,0
5,CS(=O)(=O)Nc1ccc(-c2ccnc3[nH]ccc23)cc1 [GSK993273],27
6,CNC(=O)c1ccccc1Nc1nc(Nc2cccc(CS(C)(=O)=O)c2)ncc1C.O=CO [GSK1520489],78
7,O=C(Nc1cccc(C(F)(F)F)c1)c1cccc(Oc2ccc3nccn3n2)c1,0
8,COC(=O)Nc1nc2cc(Oc3ccc(NC(=O)Nc4cc(C(F)(F)F)ccc4Cl)cc3)ccc2[nH]1.Cl [GW697465],0
9,CC(C)c1nc(-c2cccc(NS(=O)(=O)c3ccccc3)c2)c(-c2ccnc(Nc3ccc4c(c3)CN(C)CC4)n2)s1 [GSK1649598],68
10,CC(=O)Nc1nc2cnc(Nc3cc(NC(=O)c4cccc(CC(C)(C)C#N)c4)ccc3C)nc2s1,2
11,CCn1c(-c2nonc2N)nc2cncc(CNC3CCNCC3)c21.Cl [SB-747651],21
12,CC(C)S(=O)(=O)N1CCN(Cc2ccc3c(c2)nc(NC(=O)c2ccsc2)n3C[C@H](O)c2ccccc2)CC1 [GW635815],18
13,COc1cc2ncn(-c3cc(OCC4CCCCC4)c(C(N)=O)s3)c2cc1OC [GSK204559],13
14,NC(=O)c1ccc(-c2cc3ncnc(SCC(=O)O)c3s2)cc1,0
15,COc1ccc(Nc2nccc(N3CCC(NC(=O)c4cccc(C#N)c4)C3)n2)cc1 (stereo not shown) [GSK1379730],0
16,CCOC(=O)N1CCC(n2cnc(-c3ccc(F)cc3)c2-c2ccnc(N)n2)CC1 [SB-219952],4
17,CCN1CCN(CCCC(=O)Nc2n[nH]c3nc(-c4ccc(O)cc4)c(Br)cc23)CC1 [SB-731579],0
18,CC(=O)c1c(-c2ccncc2)[nH]c(-c2ccncc2)c1C [GW493036],33
19,O=c1[nH]cc(-c2ccc(O)cc2)c2sc(-c3ccncc3)cc12 [GSK1033723],2
20,C[C@@H]1CCN(C(=O)N2CCCC2)C[C@@H]1N(C)c1ncnc2[nH]ccc12,4
21,CCn1c(-c2nonc2N)nc2cncc(Br)c21 [SB-738004],0
22,Cc1n[nH]c2cc(Nc3ccnc(Nc4cccc(CN5CCOCC5)c4)n3)ccc12 [GW682569],43
23,O=C(NOCC1CC1)c1cc(Br)c(F)c(F)c1Nc1ccc(I)cc1Cl,0
24,Cn1cc(-c2cccc3c(N)c(C(N)=O)nnc23)cn1,35

# System: TSSK1B
# Conditions: concentration: 1 μM,replicates: in singlicate; n = 1
row,SMILES,%Inh [%]
1,CN(c1cccc(CNc2nc(Nc3ccc4c(c3)CC(=O)N4)ncc2C(F)(F)F)c1)S(C)(=O)=O,0
2,CC(=O)Nc1ccc(-c2cc3ncnc(SCC(=O)O)c3s2)cc1,21
3,COc1cccc(OC)c1C(=O)Nc1cccc(-c2nn3ccccc3c2-c2ccnc(Nc3cccc(F)c3)n2)c1 [GSK361065],20
4,CC(C(=O)NC1CCN(c2ccnc(Nc3ccc(F)cc3)n2)C1)c1ccc(Cl)cc1 (stereo not shown) [GSK1379713],0
5,Cc1ccc(CC(=O)N2CCc3cc(-c4cn(C)c5ncnc(N)c45)ccc32)cc1 [GSK2634758],6
6,Cl.Nc1n[nH]c2cc(-c3ccccn3)ccc12 [GSK2189892],0
7,Cl.c1ccc(Oc2ccc(Nc3ccnc4cc(-c5ccc(CN6CCNCC6)o5)ccc34)cc2)nc1 [GW567142],0
8,c1ccc(Oc2ccc(Nc3ccnc4ccc(-c5ccccn5)cc34)cc2)cc1 [GW407034],27
9,COc1cccc(C2=C(Nc3cccc(Cl)c3)C(=O)NC2=O)c1 [SB-341556],16
10,C[C@@H](Oc1cc(-n2cnc3cc(-c4cnn(C)c4)ccc32)sc1C(N)=O)c1ccccc1Cl [GSK580432],14
11,O=C(Nc1n[nH]c2cc(-c3ccco3)ccc12)C1CC1 [SB-737447],0
12,COc1cc2nccc(Nc3ccc(Oc4ccccc4)cc3)c2cc1OC.Cl [GI261656],0
13,CN(c1ccccc1CNc1nc(Nc2ccc3c(c2)CC(=O)N3)ncc1C(F)(F)F)S(C)(=O)=O,12
14,N#Cc1cccc(C(=O)NC2CCN(c3ccnc(Nc4ccc(F)cc4)n3)C2)c1 (stereo not shown) [GSK1379708],0
15,COc1cccc(CNC(=O)NC2CCN(c3ccnc(Nc4cc(OC)c(OC)c(OC)c4)n3)C2)c1 (stereo not shown) [GSK1379765],0
16,Cc1ccc2c(-c3ccnc(Nc4ccc(C(F)(F)F)cc4)n3)cnn2n1 [GW819776],0
17,O=C(Nc1ccc(Oc2ccc3nc(NC(=O)C4CC4)cn3n2)c(F)c1)c1cccn(-c2ccccc2)c1=O,0
18,CS(=O)(=O)Nc1ccc(-c2ccnc3[nH]ccc23)cc1 [GSK993273],17
19,CNC(=O)c1ccccc1Nc1nc(Nc2cccc(CS(C)(=O)=O)c2)ncc1C.O=CO [GSK1520489],9

row,SMILES,%Inh [%]
1,O=C(Nc1cccc(C(F)(F)F)c1)c1cccc(Oc2ccc3nccn3n2)c1,0
2,COC(=O)Nc1nc2cc(Oc3ccc(NC(=O)Nc4cc(C(F)(F)F)ccc4Cl)cc3)ccc2[nH]1.Cl [GW697465],0
3,CC(C)c1nc(-c2cccc(NS(=O)(=O)c3ccccc3)c2)c(-c2ccnc(Nc3ccc4c(c3)CN(C)CC4)n2)s1 [GSK1649598],16
4,CC(=O)Nc1nc2cnc(Nc3cc(NC(=O)c4cccc(CC(C)(C)C#N)c4)ccc3C)nc2s1,19
5,CCn1c(-c2nonc2N)nc2cncc(CNC3CCNCC3)c21.Cl [SB-747651],55
6,CC(C)S(=O)(=O)N1CCN(Cc2ccc3c(c2)nc(NC(=O)c2ccsc2)n3C[C@H](O)c2ccccc2)CC1 [GW635815],5
7,COc1cc2ncn(-c3cc(OCC4CCCCC4)c(C(N)=O)s3)c2cc1OC [GSK204559],0
8,NC(=O)c1ccc(-c2cc3ncnc(SCC(=O)O)c3s2)cc1,0
9,COc1ccc(Nc2nccc(N3CCC(NC(=O)c4cccc(C#N)c4)C3)n2)cc1 (stereo not shown) [GSK1379730],0
10,CCOC(=O)N1CCC(n2cnc(-c3ccc(F)cc3)c2-c2ccnc(N)n2)CC1 [SB-219952],0
11,CCN1CCN(CCCC(=O)Nc2n[nH]c3nc(-c4ccc(O)cc4)c(Br)cc23)CC1 [SB-731579],0
12,CC(=O)c1c(-c2ccncc2)[nH]c(-c2ccncc2)c1C [GW493036],34
13,O=c1[nH]cc(-c2ccc(O)cc2)c2sc(-c3ccncc3)cc12 [GSK1033723],0
14,C[C@@H]1CCN(C(=O)N2CCCC2)C[C@@H]1N(C)c1ncnc2[nH]ccc12,5
15,CCn1c(-c2nonc2N)nc2cncc(Br)c21 [SB-738004],0
16,Cc1n[nH]c2cc(Nc3ccnc(Nc4cccc(CN5CCOCC5)c4)n3)ccc12 [GW682569],0
17,O=C(NOCC1CC1)c1cc(Br)c(F)c(F)c1Nc1ccc(I)cc1Cl,0
18,Cn1cc(-c2cccc3c(N)c(C(N)=O)nnc23)cn1,0
